According to PubChem BioAssay (NCATS):
Results filed as inconclusive are left out. Activity calls are given as the source filed them. Calls come from the whole dose curve; as a rule, active = well fitted curve in the direction sought with a large enough effect; inconclusive = small, poorly fitted or top-dose-only effect, or another doubt; inactive = no such curve, though single readings can be large; an effect the other way counts as inactive or inconclusive.

Key:
[1] = qHTS of pediatric cancer cell lines to identify multiple opportunities for drug repurposing: Confirmatory screen for SK-N-MC cells (AID 1347111);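 note: cells exposed to compound for 48 h before the readout; nearly all actives have a fitted effect of over 70% in size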;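 for activity change, negative = cytotoxic: plate controls were DMSO for no effect and bortezomib for full effect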
Method in brief: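 Metabolically active cells were quantified by ATP-dependent luminescence (CellTiter-Glo, 15 min at room temperature) following 48 h treatment. Cells had been plated at 500-1,000 per well and settled for 5 h beforehand.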

[2] = qHTS of pediatric cancer cell lines to identify multiple opportunities for drug repurposing: Confirmatory screen for BT-12 cells (AID 1347112); note: nearly all actives have a fitted effect of over 55% in size; for activity change, negative = cytotoxic: % is set by controls: 0 for no effect and ±100 for the full control effect
Method in brief: (§1)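 Cells (500-1,000/well) in growth media were settled 5 h at 37 degrees C, then given compounds for 48 h. Viability was read as CellTiter-Glo luminescence. Primary runs used MIPE at 11 points (0.78 nM-46 µM) and NPC at 8 points (0.59 nM-46 µM); follow-ups used 11 points.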

[3] = qHTS of pediatric cancer cell lines to identify multiple opportunities for drug repurposing: Confirmatory screen for LAN-5 cells (AID 1347113); note: nearly all actives have a fitted effect of over 65% in size
Method in brief: as §1

[4] = qHTS of pediatric cancer cell lines to identify multiple opportunities for drug repurposing: Confirmatory screen for DAOY cells (AID 1347114); note: nearly all actives have a fitted effect of over 65% in size; for activity change, negative = cytotoxic: % is set by controls: 0 for no effect and ±100 for the full control effect
Method in brief: (§2)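 Viability measured as metabolically active cells via CellTiter-Glo luminescence following 48 hours of compound exposure, 11-point dilutions in confirmatory testing. 500-1,000 cells/well plated 5 hours before dosing; controls were DMSO and 2.3 µM bortezomib.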

[5] = qHTS of pediatric cancer cell lines to identify multiple opportunities for drug repurposing: Confirmatory screen for NB-EBc1 cells (AID 1347115);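 note: cells exposed to compound for 48 h before the viability read; nearly all actives have a fitted effect of over 45% in size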; for activity change, negative = cytotoxic: % is set by controls: 0 for no effect and ±100 for the full control effect
Method in brief: as §1

[6] = qHTS of pediatric cancer cell lines to identify multiple opportunities for drug repurposing: Confirmatory screen for BT-37 cells (AID 1347117); settings: BT-37 pediatric cancer cells, viability; activity change, negative = cytotoxic: at 45.9 µM (top of the series); note: nearly all actives have a fitted effect of over 55% in size;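 for activity change, negative = cytotoxic: plate controls were DMSO for no effect and bortezomib for full effect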
Method in brief: as §1

[7] = qHTS of pediatric cancer cell lines to identify multiple opportunities for drug repurposing: Confirmatory screen for TC32 cells (AID 1347118);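 note: cells exposed to compound for 48 h before the read; nearly all actives have a fitted effect of over 65% in size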
Method in brief: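 Measured quantity: luminescence from CellTiter-Glo, reflecting metabolically active TC32 cells following 48 h of compound. Curves came straight from multi-point titrations, with 8 or 11 points in primary and 11 in confirmatory screening.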

[8] = qHTS of pediatric cancer cell lines to identify multiple opportunities for drug repurposing: Confirmatory screen for SJ-GBM2 cells (AID 1347116); note: nearly all actives have a fitted effect of over 60% in size
Method in brief: as §2

[9] = qHTS of pediatric cancer cell lines to identify multiple opportunities for drug repurposing: Confirmatory screen for MG 63 (6-TG R) cells (AID 1347119); note: nearly all actives have a fitted effect of over 55% in size
Method in brief: as §1

[10] = qHTS of pediatric cancer cell lines to identify multiple opportunities for drug repurposing: Confirmatory screen for control Hh wild type fibroblast cells (AID 1347121); note: nearly all actives have a fitted effect of over 70% in size
Method in brief: as §1
Potency is the fitted concentration of half-maximal effect.

Compound | Potency [1] | Potency [2] | Potency [3] | Potency [4] | Potency [5] | Potency [6] | Potency [7] | Potency [8] | Potency [9] | Potency [10] | activity change, negative = cytotoxic [6]
CCC(C=C[C@@H]1OC(=O)C=C[C@H]1C)=C[C@H](C)CC=CC(C)=C[C@@H](C)C(=O)[C@@H](C)[C@H](O)[C@@H](C)CC(C)=CC(=O)O | 6.4 nM (active) | 16.1 nM (active) | 5.1 nM (active) | 12.8 nM (active) | 36.1 nM (active) | 5.7 nM (active) | 14.4 nM (active) |  |  |  | 
CCS(=O)(=O)Nc1ccc2[nH]c(O)c(C(=Nc3ccc(CN4CCCCC4)cc3)c3ccccc3)c2c1 | 73.7 nM (active) | 18500 nM (active) | 185 nM (active) | 16500 nM (active) | 4650 nM (active) | 16500 nM (active) | 41.4 nM (active) | 14700 nM (active) | 329 nM (active) |  | 
C[C@H](NCc1ccc2c(c1)nc(NC(=O)c1ccc(-c3cn[nH]c3)s1)n2CCc1ccccc1)C(C)(C)C | 928 nM (active) | 2930 nM (active) | 1650 nM (active) | 2930 nM (active) | 1310 nM (active) | 928 nM (active) | 928 nM (active) | 928 nM (active) | 2330 nM (active) | 10400 nM (active) | 
COc1cccc2c1C(=O)c1c(O)c3c(c(O)c1C2=O)C[C@@](O)(C(=O)CO)C[C@@H]3O[C@H]1C[C@H](N)[C@@H](O)[C@H](C)O1 | 165 nM (active) | 585 nM (active) | 165 nM (active) | 1470 nM (active) |  | 117 nM (active) | 131 nM (active) | 737 nM (active) |  |  | 
CC(C=CC(=O)NO)=C[C@@H](C)C(=O)c1ccc(N(C)C)cc1 | 185 nM (active) | 2930 nM (active) | 414 nM (active) | 2330 nM (active) | 585 nM (active) | 827 nM (active) | 414 nM (active) | 2080 nM (active) | 1170 nM (active) | 6570 nM (active) | 
COC[C@H](NC(=O)c1cnc(C)s1)C(=O)N[C@@H](COC)C(=O)N[C@@H](Cc1ccccc1)C(=O)[C@@]1(C)CO1 | 36.9 nM (active) | 414 nM (active) | 329 nM (active) | 104 nM (active) | 208 nM (active) | 165 nM (active) | 165 nM (active) | 131 nM (active) | 92.8 nM (active) | inactive | 
COc1ccc(S(=O)(=O)Nc2cccnc2Nc2ccc(O)cc2)cc1 | 2610 nM (active) | 3290 nM (active) | 1650 nM (active) | 369 nM (active) | 2330 nM (active) | 1310 nM (active) | 737 nM (active) |  | 465 nM (active) | inactive | 
CC[C@@]1([C@@H]2O[C@@H]([C@H]3O[C@@](O)(CO)[C@H](C)C[C@H]3C)C[C@H]2C)CC[C@H]([C@]2(C)CC[C@]3(C[C@H](O)[C@@H](C)[C@@H]([C@@H](C)[C@@H](OC)[C@H](C)C(=O)O)O3)O2)O1 | 229 nM (active) | 1150 nM (active) | 362 nM (active) | 3230 nM (active) | 1620 nM (active) | 204 nM (active) | 288 nM (active) | 1150 nM (active) | 512 nM (active) |  | 
CC(C)(O)Cn1c(NC(=O)c2ccc(-c3cn[nH]c3)s2)nc2cc(CN3CCOCC3)ccc21 | 1310 nM (active) | 1040 nM (active) | 1040 nM (active) | 2610 nM (active) | 1040 nM (active) | 737 nM (active) | 1310 nM (active) | 1170 nM (active) | 1170 nM (active) | 5220 nM (active) | 
Cc1[nH]c(C=C2C(=O)Nc3ccccc32)c(C)c1CCC(=O)O | inactive | inactive | inactive | inactive | inactive | inactive | inactive |  | inactive | inactive | 
Cc1cnc(Nc2ccc(N3CCN(C)CC3)cc2)nc1Nc1cccc(S(=O)(=O)NC(C)(C)C)c1 | 3290 nM (active) | 16500 nM (active) | 7370 nM (active) | 18500 nM (active) | 14700 nM (active) | 5850 nM (active) | 2330 nM (active) |  | 2930 nM (active) | 14700 nM (active) | 
CS[C@H]1SC[C@@H]2C(=O)N(C)[C@H](C(C)C)C(=O)OC[C@H](NC(=O)c3cnc4ccccc4n3)C(=O)N[C@H](C)C(=O)N(C)[C@@H]1C(=O)N(C)[C@H](C(C)C)C(=O)OC[C@H](NC(=O)c1cnc3ccccc3n1)C(=O)N[C@H](C)C(=O)N2C | 13100 nM (active) | 9.3 nM (active) | inactive | 14.7 nM (active) | inactive |  |  | inactive | inactive | inactive | 1.7% (active)
COc1cc(O)c2c(c1)C1OC1C[C@H](O)[C@H](O)C(=O)C=CC[C@H](C)OC2=O (some centres not stated) | 9270 nM (active) | 16500 nM (active) | 7370 nM (active) | 16500 nM (active) | 5850 nM (active) | 14700 nM (active) | 9270 nM (active) | 5850 nM (active) | 5850 nM (active) |  | 
CNC(=O)c1ccc(Nc2cc(Nc3ccccc3S(=O)(=O)C(C)C)c3cc[nH]c3n2)nc1 | 2610 nM (active) | 13100 nM (active) | 2930 nM (active) | 5850 nM (active) | 5850 nM (active) | 6570 nM (active) | 1850 nM (active) | 10400 nM (active) | 1040 nM (active) | 13100 nM (active) | 
